Source: PubChem BioAssay (The Scripps Research Institute Molecular Screening Center)
FBW7 activator: FBW7 E3 ligase activators, primary screen, biochemical, AlphaScreen, human; F-box/WD repeat-containing protein 7 (Homo sapiens), Q969H0; AlphaScreen FBW7–phospho-cyclin E peptide binding, activator screen; normalized activity (activation), % at 26.1 µM; 0.13% of 650,000 active; AID 1259310, 2017; in the data active means normalized activity above about 1.9%;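 further: purified mutant Fbw7 with reduced substrate affinity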
MITF inh: MITF inhibitors, primary screen, biochemical, AlphaScreen, human | Microphthalmia-associated transcription factor (Homo sapiens), O75030 | AlphaScreen MITF homodimerization, bead proximity signal | inhibition, % at 2.6 µM | 0.91% of 650,000 active | AID 1259374, 2018; in the data active means inhibition above about 50%;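 further: 0% = vehicle wells with protein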
GPR151 activ: activators of human GPR151, primary screen, cell-based, PathHunter beta-arrestin, luminescence. PathHunter beta-arrestin GPR151 cells. 1% of 650,000 active. AID 1508602, 2020. activation, % at 11.2 µM. G-protein coupled receptor 151 (Homo sapiens), Q8TDV0; in the data active means activation above about 4.9%;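 further: 0% = median of compound wells and 100% = cells with positive control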
Target sequence (Q8TDV0 whole entry, looked up): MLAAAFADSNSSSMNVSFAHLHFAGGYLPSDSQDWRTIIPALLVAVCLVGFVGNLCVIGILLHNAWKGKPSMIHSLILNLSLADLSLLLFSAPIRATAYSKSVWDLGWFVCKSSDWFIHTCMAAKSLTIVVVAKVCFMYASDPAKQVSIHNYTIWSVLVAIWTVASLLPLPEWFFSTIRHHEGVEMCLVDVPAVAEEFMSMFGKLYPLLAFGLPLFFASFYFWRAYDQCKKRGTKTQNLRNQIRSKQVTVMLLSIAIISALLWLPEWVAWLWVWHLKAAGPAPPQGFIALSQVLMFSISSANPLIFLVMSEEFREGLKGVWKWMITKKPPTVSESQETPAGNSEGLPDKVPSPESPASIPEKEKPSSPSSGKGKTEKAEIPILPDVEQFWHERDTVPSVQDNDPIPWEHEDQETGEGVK
TEAD-YAP inh: TEAD-YAP interaction inhibition, primary screen, TEAD-YAP interaction inhibitor project, luminescence, HEK-TIYL cells; AID 1259422, 2018; inhibition, % at 9.12 µM; TEAD-Gal4/YAP UAS-luciferase luminescence; 1.4% of 640,000 active; in the data active means inhibition above about 32%;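 further: 0% = median of test compound wells and 100% = reference inhibitor wells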
GPR151 conf act: GPR151 activators, triplicate retest, confirmation, cell-based, PathHunter beta-arrestin, luminescence | shares compounds with GPR151 activ | GPR151 PathHunter beta-arrestin cells, 90 min; % of EA-reagent control over plate median | activation, % at 11.2 µM | 6,700 tested, under 10 active | AID 1508609, 2020;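 active means mean percent activation across replicates above the confirmation screen cutoff of 4.91%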
GPR119 counter: GPR119 activators in beta-arrestin cells, counter-screen for GPR151 activator project, cell-based, PathHunter beta-arrestin, luminescence, triplicate; shares compounds with GPR151 activ; 90 min; 0 = compound-well median, 100 = enzyme-acceptor control; activation, % at 11.2 µM; 0.3% of 6,700 active; AID 1508611, 2020;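 active means mean percent activation in the counterscreen above 29.09%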;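 further: counterscreen on off-target GPR119 to flag nonselective hits from the GPR151 activator screen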
* marks the source's active call; other numbers are inactive results; x = no result shown; ! = not active in a repeat. Hits are enriched below; roughly 3.5% of the tested compounds scored in any of these assays.

SMILES	FBW7 activator	MITF inh	GPR151 activ	TEAD-YAP inh	GPR151 conf act	GPR119 counter
CCOc1cc(/C=N/N=C2/NC(=O)CS2)cc(Cl)c1O	0	5	7.1*	-9	1	2
COc1cccc(NC(=O)Nc2nnc(C)s2)c1	0	3	0	0	x	x
O=C(Nc1ccccc1)NC1c2ccccc2Oc2ccccc21	0	2	6.6*	-14	0	-2
NN1C(=O)c2ccccc2NC1C1CC=CCC1 (stereo unspecified)	1	16	20*	-11	-1	-9
Cc1nc(C(C)NC(=O)CCc2nnc(COc3ccccc3)o2)c(C)s1 (stereo unspecified)	0	-4	2	-15	x	x
CCOC(=O)c1sc2nc(SCC(=O)c3ccc(Cl)cc3)n(Cc3cccs3)c(=O)c2c1C	0	-12	5.1*	10	1	8
NC(=O)c1cccc2nc3ccccc3nc12	0	1	8.8*	4	0	-8
COc1ccc2c(c1)CC(c1nc3ccc(-c4ccncc4)cc3c(=O)[nH]1)CO2 (stereo unspecified)	1	21	0	2	x	x
CC(C)NC(=O)CCn1c(=O)oc2ccccc21	0	-1	8.1*	-8	0	-6
CC1=C(C(=O)OC2CCCC2)C(c2ccc(N(C)C)cc2)C2=C(CC(c3ccccc3)CC2=O)N1 (stereo unspecified)	1	24	-1	0	x	x
Fc1ccc(Br)cc1C1CC(c2ccc(Cl)cc2)Nc2nnnn21 (stereo unspecified)	0	5	0	-5	x	x
O=C(O)c1ccc(/C=C/c2nc3ccccc3s2)cc1	0	-3	-2	-40	x	x
Cc1ccsc1/C=C(\C#N)C(=O)NCc1cccnc1	0	-6	12*	2	0	-2
O=C(CSc1nc2[nH]ncc2c(=O)n1-c1ccc(F)c(Cl)c1)Nc1ccc2c(c1)OCCO2	0	4	1	26	x	x
C#CCOn1ccc2ccc(S(C)(=O)=O)cc21	0	2	2	3	x	x
COc1ccc(/C=C2N=C(/C=C\c3cccc([N+](=O)[O-])c3)OC/2=O)cc1	0	-5	0	-3	x	x
CCC1=Nc2cc(C(=O)NC)ccc2Sc2ccccc21	0	-15	0	3	x	x
COC(=O)[C@H]1CN(C(=O)c2cnn(C(C)C)c2)C[C@@H]1c1ccc(F)cc1	0	-10	5.7*	3	0	-2
O=C(O)[C@H]1/C(=C/CO)O[C@@H]2CC(=O)N21	0	-1	4.9*!	-7	0	3
CNCc1ccc(-c2ccc(Cl)cc2)o1	0	14	5.0*	-9	0	-4
C#C[C@]1(OC(C)=O)CC[C@H]2[C@@H]3CCC4=CC(=O)CC[C@@H]4[C@H]3CCC21C (stereo partly specified)	0	-1	9.3*	x	-1	-4
CC(C)C(NC(=O)C1CCCCC1)C(=O)Nc1ccncc1 (stereo unspecified)	0	-2	5.6*	6	0	9
COc1ccc2c(=O)c(-c3ccccc3)coc2c1	0	2	-9	29	x	x
CCOC(=O)CSc1nnc2c3c4c(sc3nc(C)n12)CCCC4	0	-6	0	2	x	x
COc1ccc(C(=O)Cc2ccc(OC)c(OC)c2)c(OC)c1	0	-5	4	-2	x	x
Cn1cnnc1Sc1cc(N2CCOCC2)ccc1[N+](=O)[O-]	0	2	0	-10	x	x
